# The campaign covered roughly 340,000 compounds. About 6,400 (1.9%) were called active. Roughly 4% stayed inconclusive and do not appear here. The list comes from a sample in which actives are over-represented; it also holds similar structures and randomly drawn compounds. Values without a mark were called inactive. Calls come from the whole dose curve; as a rule, active = well fitted falling curve with a large enough effect; inconclusive = small, poorly fitted or top-dose-only effect; inactive = no such curve, though single readings can be large or run the other way.
# Target: ATP-dependent Clp protease proteolytic subunit (Bacillus subtilis (strain 168)) (UniProt P80244)
# Assay: qHTS Assay for Activators of ClpP; note: the source files actives as falling curves though it sought activators and does not explain the sign; nearly all actives have a fitted effect of over 65% in size
# Details: purified B. subtilis ClpP, FRET peptide cleavage, 20 min; series mostly up to 57.5 µM; activity change, negative = active: at the top concentration
# In short: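 ClpP 10 microg/mL final, pH 8 Tris/KCl buffer with BSA, glycerol, Tween-20; compound pinned in; FRET-FV substrate; RT 20 min; Ex320/Em430; ΔFRET vs ADEP 5.8 microM, DMSO, no enzyme.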
# Potency is the fitted concentration of half-maximal effect.
# Chain of ATP-dependent Clp protease proteolytic subunit (Bacillus subtilis (strain 168)) (P80244 whole entry, looked up): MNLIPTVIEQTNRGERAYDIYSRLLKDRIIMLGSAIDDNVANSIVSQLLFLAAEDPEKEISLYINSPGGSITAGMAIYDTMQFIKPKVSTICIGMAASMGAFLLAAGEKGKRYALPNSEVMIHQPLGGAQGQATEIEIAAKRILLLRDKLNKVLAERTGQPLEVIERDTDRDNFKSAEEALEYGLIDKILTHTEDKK
SMILES,"activity change, negative = active [%]",Potency
O=C1CCCN1CCCNc1ncnc2c1[nH]c1ccccc12,,22.4 µM (active)
CCOC(=O)c1c(NC(=O)c2ccc(S(=O)(=O)N(CC)CC)cc2)sc2c1CCCCC2,-3.63,
COCCCNC(=O)c1cccc2c(-c3ccc(O)c(OC)c3)coc12,0.962,
CC1=CC(C)(C)Nc2ccc(OC(=O)C(Cc3ccccc3)N3C(=O)C4CCCCC4C3=O)cc21 (centres undefined),,31.6 µM (active)
CN1CN(C)c2ccc([N+](=O)[O-])c3cccc1c23,,15.8 µM (active)
O=C1CC2(CCCC2)Oc2ccc(Cl)cc21,4.22,
O=c1oc2cc(O)ccc2cc1-c1ccc(F)cc1,,14.1 µM (active)
CCOc1cccc2cc(C(=O)OCC(=O)Nc3c(C)cccc3CC)c(=O)oc12,12.9,
Cc1ccc(C2=N/C(=C\c3ccc(OS(=O)(=O)c4ccc(C)cc4)cc3)C(=O)O2)cc1,-15.4,
COc1ccc(C(C)(O)c2nc(-c3ccc(C)c(C)c3)cs2)cc1 (centres undefined),-3.11,
COc1cc(Cn2c3ccc(NC(=O)CC(C)c4ccccc4)cc3c(=O)n2C)ccc1F (centres undefined),4.54,
CC1=C(C(=O)Nc2cc(C)ccn2)C(c2cnn(C)c2)C2=C(CC(c3ccccc3)CC2=O)N1 (centres undefined),,31.6 µM (active)
O=C(NCCCN1CCOCC1)c1cc(-c2ccccc2F)no1,2.03,
CCc1ccc2[nH]c(=O)c(Cc3ccccc3)c(O)c2c1,3.85,
Cc1ccc(C)n1-c1nnc(N2CCC(C(=O)NCc3ccc(F)cc3)CC2)s1,10.4,
Cc1cc(OCC(=O)NCC(O)c2ccccc2)c2c(C)c(C)c(=O)oc2c1 (centres undefined),3.71,
CC1=C(C(=O)N(C(C)C)C(C)C)CC(CC(=O)NCCCCc2ccccc2)C(=O)N1CCC1=CCCCC1 (centres undefined),-0.51,
O=C(c1ccc(CSc2ccccc2)cc1)N1CCCCCC1,3.91,
Cc1ccc(NC(=O)Nc2nnc(-c3ccncc3)s2)cc1,-17.4,
CC(CN1CCOCC1)OC(=O)c1ccc(Cl)cc1Cl (centres undefined),1.92,
CC1(C)Cc2cccc(OCC(=O)NCc3ccccc3)c2O1,0.208,
CCCCSc1[nH]c(=O)c(C(=O)OCC)cc1C#N,,31.6 µM (active)
CCOCCC(=O)Nc1ccc2c(c1)c(=O)n(C)n2-c1ccc2ccccc2c1,-28.6,
CC1(C)CC(=O)c2cc(OCC(=O)NCC3CCCO3)ccc2O1 (centres undefined),,11.2 µM (active)
O=C(Nc1ccc2nc(SCC(=O)N3CCCc4ccccc43)sc2c1)c1ccc(Cl)cc1,,10 µM (active)

SMILES,"activity change, negative = active [%]",Potency
CS(=O)(=O)c1ccc(-c2nnc(NC(=O)c3ccc4c(c3)OCCO4)o2)cc1,-16.1,
Cc1ccccc1N1CCN(CCCOc2ccc3c(C)cc(=O)oc3c2)CC1,,35.5 µM (active)
COc1ccc(-c2cc(-c3ccc(F)cc3)nc3c2COc2ccccc2-3)cc1,4.12,
CCOC(=O)C1=CCC2C(=O)N(Cc3ccccc3)C(=O)C12 (centres undefined),1.34,
CC(C)OCCCNC(=O)c1cc(Sc2ccc(F)cc2)nc2ccccc12,3.39,
COC(=O)c1ccc2nc(-c3ccc(C)cc3)c(Cc3ccc(OC)cc3C)n2c1,5.5,
Fc1ccc2[nH]c3c(N4CCN(Cc5ccc6c(c5)OCO6)CC4)ncnc3c2c1,-28.2,
COc1ccc(NC(=O)C2(C)Cc3c(-c4cccc(NC(C)=O)c4)ccnc3O2)cc1OC (centres undefined),-7.68,
O=C(NCc1cccnc1)c1ccc2nc([C@@H]3O[C@H](CO)[C@H](O)[C@H](O)[C@H]3O)[nH]c2c1,-4.1,
Cc1ccc(Cn2c(C)c(C(=O)NCc3ccccc3C(F)(F)F)sc2=O)cc1,-1.3,
Cc1cc(NC(=O)CSCC(=O)NC(C)c2ccccc2)no1 (centres undefined),-3.37,
CC(=O)c1ccc(S(=O)(=O)N2CCN(c3nc4c(C)c(C)ccc4cc3C#N)CC2)cc1,-17,
Cc1cc(C)n2c(NCc3ccccc3)c(CC(C)C)nc2n1,-1.15,
N#Cc1c(-c2ccc(F)cc2)nc(-c2ccccc2)[nH]c1=O,-3.09,
Cc1cccc(NC(=S)Nc2ccc3cn[nH]c3c2)c1,,22.4 µM (active)
CCOc1ccc(CCN2C(=S)N([C@@H](CC(C)C)CN3CCC[C@@H]3CN3C(=S)NC[C@@H]3Cc3ccc(O)cc3)C[C@@H]2CC(C)C)cc1,-1.86,
Cc1ccc2oc(=O)ccc2c1,-7.73,
Cc1cc2[nH]ncc2cc1NC(=S)NC(=O)c1ccccc1,8.42,
CCCn1c(=O)c(C(=O)Nc2cc(C)ccn2)c(O)c2ccccc21,-18,
O=C(COC(=O)c1ccccc1)c1ccc2c(c1)OCCO2,-1.68,
CCCc1ccc(C(O)c2ncc(-c3cccc(OC)c3)[nH]2)cc1 (centres undefined),-0.496,
Cc1ccc2c(CN3CCN(S(=O)(=O)c4ccccc4C(F)(F)F)CC3)cc(=O)oc2c1,-9.85,
O=C(NCCCc1ccccc1)c1ccc2c(c1)sc1nc(-c3ccc(F)cc3)cn12,4.44,
Cc1ccc(Cc2c(-c3ccco3)nc3ccc(Cl)cn23)cc1,-11.6,
